Source: PubChem BioAssay (NCI)
Compounds without any hit were thinned out: in the full panel of roughly 83,000, 20% have a hit.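 Step 1: grow cells in 96-well plates. Step 2: add test compound at a single concentration. Step 3: incubate 48 h. Step 4: record percent growth.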 The source made the active and inactive calls. The calls were made as follows: active = growth percent below 10; inactive = the rest.

Assays:
Test in all cases: NCI-60 one-dose screen, 48 h (100 = growth as untreated, 0 = no growth, -100 = all killed)
NCI-H23 lung = conditions: 10 µM unless noted
NCI-H226 lung = conditions: 10 µM unless noted
NCI-H322M lung = conditions: 10 µM unless noted
HOP-62 NSCLC = conditions: 10 µM unless noted
NCI-H460 lung = conditions: 10 µM unless noted
HOP-92 NSCLC = conditions: 10 µM unless noted
NCI-H522 lung = conditions: 10 µM unless noted
A549/ATCC NSCLC = conditions: 10 µM unless noted
786-0 renal = conditions: 10 µM unless noted
COLO 205 colon = conditions: 10 µM unless noted
DU-145 prostate = conditions: 10 µM unless noted
K-562 leukemia = conditions: 10 µM unless noted
MALME-3M melanoma = conditions: 10 µM unless noted
MDA-MB-231 breast = conditions: 10 µM unless noted
RXF 393 renal = conditions: 10 µM unless noted
SF-268 CNS = conditions: 10 µM unless noted
SF-295 CNS = conditions: 10 µM unless noted
SF-539 CNS = conditions: 10 µM unless noted
M14 melanoma = conditions: 10 µM unless noted
UACC-257 melanoma = conditions: 10 µM

Measured: growth

CCN1C(=O)N[C@H]2[C@@H]3NC(=O)c4ccc(Cl)n4[C@@H]3C[C@]21O
inactive: NCI-H322M lung 11.7% | RXF 393 renal 10.2%
active: NCI-H23 lung 6.06% | NCI-H226 lung 5.43% | HOP-62 NSCLC -4.56% | NCI-H460 lung 2.06% | HOP-92 NSCLC 3.95% | NCI-H522 lung -26.9% | A549/ATCC NSCLC 9.08% | 786-0 renal -4.85% | COLO 205 colon -29.5% | DU-145 prostate 5.1% | K-562 leukemia 3.13% | MALME-3M melanoma -1.41% | MDA-MB-231 breast -3.51% | SF-268 CNS 5.4% | SF-295 CNS 0.996% | SF-539 CNS -33.5% | M14 melanoma -21.3%

COc1ncc(-c2ccc3ncnc(Nc4cccc(Cl)c4)c3c2)cc1N(S(C)(=O)=O)S(C)(=O)=O
inactive: NCI-H23 lung 71.5% | NCI-H226 lung 64.5% | NCI-H322M lung 17.4% | HOP-62 NSCLC 79.1% | NCI-H460 lung 62.3% | NCI-H522 lung 52.2% | A549/ATCC NSCLC 47.9% | 786-0 renal 79.5% | COLO 205 colon 77.1% | DU-145 prostate 54.8% | K-562 leukemia 94.2% | MALME-3M melanoma 44.8% | MDA-MB-231 breast 67.3% | RXF 393 renal 68.8% | SF-268 CNS 73.2% | SF-295 CNS 76% | SF-539 CNS 76.2% | M14 melanoma 73.7%
active: HOP-92 NSCLC 7.62%

Nc1cccc2c1CN(C1CCC(=O)NC1=O)C2=O (stereo unspecified)
inactive: NCI-H23 lung 99.4% | NCI-H226 lung 108% | NCI-H322M lung 111% | HOP-62 NSCLC 106% | NCI-H460 lung 102% | HOP-92 NSCLC 22.6% | NCI-H522 lung 56% | A549/ATCC NSCLC 106% | 786-0 renal 107% | COLO 205 colon 111% | DU-145 prostate 107% | K-562 leukemia 132% | MALME-3M melanoma 119% | MDA-MB-231 breast 107% | SF-268 CNS 102% | SF-295 CNS 116% | SF-539 CNS 94.7% | M14 melanoma 101%
active: RXF 393 renal -17.4%

COc1cccc(-n2cc(-c3nc(Cl)c4ccccc4n3)nn2)c1
inactive: NCI-H23 lung 100% | NCI-H226 lung 111% | NCI-H322M lung 102% | HOP-62 NSCLC 125% | NCI-H460 lung 107% | HOP-92 NSCLC 101% | NCI-H522 lung 83.2% | A549/ATCC NSCLC 92.7% | 786-0 renal 97.8% | COLO 205 colon 98.8% | DU-145 prostate 107% | K-562 leukemia 97.9% | MALME-3M melanoma 104% | MDA-MB-231 breast 107% | SF-268 CNS 105% | SF-295 CNS 93.2% | SF-539 CNS 108% | UACC-257 melanoma 110% | M14 melanoma 106%

CC1=CNNc2c3ncnc-3ncn21
inactive: NCI-H23 lung 98% | NCI-H226 lung 99.7% | NCI-H322M lung 107% | HOP-62 NSCLC 95.4% | NCI-H460 lung 108% | HOP-92 NSCLC 94.7% | NCI-H522 lung 96.6% | A549/ATCC NSCLC 100% | 786-0 renal 102% | COLO 205 colon 106% | DU-145 prostate 104% | K-562 leukemia 101% | MALME-3M melanoma 102% | MDA-MB-231 breast 103% | SF-268 CNS 103% | SF-295 CNS 103% | SF-539 CNS 101% | UACC-257 melanoma 109%

Nc1c(C(=O)Nc2cccc(C(F)(F)F)c2)sc2nc3c(cc12)C(O)CCC3 (stereo unspecified)
active: COLO 205 colon 9.16% | DU-145 prostate 9.15%
inactive: NCI-H23 lung 39.5% | NCI-H226 lung 56.3% | NCI-H322M lung 27.2% | HOP-62 NSCLC 40.7% | NCI-H460 lung 14.5% | HOP-92 NSCLC 67.2% | NCI-H522 lung 19.3% | A549/ATCC NSCLC 24.7% | 786-0 renal 47.4% | K-562 leukemia 14.4% | MALME-3M melanoma 51.2% | MDA-MB-231 breast 61.9% | SF-268 CNS 45.6% | SF-295 CNS 27.2% | SF-539 CNS 21.6% | UACC-257 melanoma 44.2% | M14 melanoma 30.9%

COc1ccc(C2CC(c3cccs3)=NN2c2ccc(S(=O)(=O)NC(=O)NCc3cccc(OC)c3)cc2)cc1 (stereo unspecified)
active: A549/ATCC NSCLC 5.45% | COLO 205 colon -63.5%
inactive: NCI-H23 lung 97.6% | NCI-H226 lung 110% | NCI-H322M lung 102% | HOP-62 NSCLC 81% | NCI-H460 lung 109% | HOP-92 NSCLC 87.1% | NCI-H522 lung 87.3% | 786-0 renal 101% | DU-145 prostate 106% | K-562 leukemia 111% | MALME-3M melanoma 31.2% | MDA-MB-231 breast 113% | SF-268 CNS 97.9% | SF-295 CNS 105% | SF-539 CNS 104% | UACC-257 melanoma 30% | M14 melanoma 52.1%

CCN1C(=O)N(CC)C2C1NN=c1s/c(=C\c3ccccn3)c(=O)n12 (stereo unspecified)
active: NCI-H460 lung 8.89% | COLO 205 colon -2.81% | DU-145 prostate 9.45% | K-562 leukemia 8.75% | SF-295 CNS 3.21% | SF-539 CNS -19.8%
inactive: NCI-H23 lung 34.5% | NCI-H226 lung 92.2% | NCI-H322M lung 45.8% | HOP-62 NSCLC 11.6% | HOP-92 NSCLC 37.3% | NCI-H522 lung 15.1% | A549/ATCC NSCLC 32.5% | 786-0 renal 22.3% | MALME-3M melanoma 22.4% | MDA-MB-231 breast 45.5% | SF-268 CNS 74.2% | M14 melanoma 13%

Cc1cc(Nc2nc(-c3ccc(F)cc3)nc3ccccc23)n[nH]1
inactive: NCI-H23 lung 57.3% | NCI-H226 lung 58.6% | NCI-H322M lung 65.5% | HOP-62 NSCLC 78.6% | NCI-H460 lung 35.6% | HOP-92 NSCLC 30.5% | NCI-H522 lung 27.7% | A549/ATCC NSCLC 13.8% | 786-0 renal 56.9% | COLO 205 colon 40.3% | DU-145 prostate 77.1% | K-562 leukemia 36.6% | MALME-3M melanoma 57% | MDA-MB-231 breast 78.7% | SF-268 CNS 63.3% | SF-295 CNS 64.4% | SF-539 CNS 66.6% | UACC-257 melanoma 47.2% | M14 melanoma 53.5%

COc1cc(OC)cc(-c2n[nH]nc2-c2ccc3c(c2)OCO3)c1
inactive: NCI-H23 lung 30.1% | NCI-H226 lung 92.1% | NCI-H322M lung 55.5% | HOP-62 NSCLC 30.3% | NCI-H460 lung 12% | HOP-92 NSCLC 57% | A549/ATCC NSCLC 28.9% | 786-0 renal 40% | DU-145 prostate 25.1% | K-562 leukemia 16.7% | MALME-3M melanoma 67.7% | MDA-MB-231 breast 18.9% | SF-268 CNS 52% | UACC-257 melanoma 71.4% | M14 melanoma 14.5%
active: NCI-H522 lung -41.5% | COLO 205 colon -61.2% | SF-295 CNS 1.21% | SF-539 CNS -31%

Clc1nc(Cl)c2ncn(C/C=C/Cn3cnc4c(Cl)nc(Cl)nc43)c2n1
inactive: NCI-H23 lung 94.7% | NCI-H226 lung 94.2% | NCI-H322M lung 94.6% | HOP-62 NSCLC 94.3% | NCI-H460 lung 84.5% | NCI-H522 lung 27.7% | A549/ATCC NSCLC 71.6% | 786-0 renal 93.2% | COLO 205 colon 63.3% | DU-145 prostate 44.2% | K-562 leukemia 17.4% | MALME-3M melanoma 111% | MDA-MB-231 breast 96.4% | SF-268 CNS 62.3% | SF-295 CNS 60.4% | SF-539 CNS 46.8% | M14 melanoma 101%
active: HOP-92 NSCLC -13.3%

COc1ccc(/C=C2\C(=O)N(C(=O)c3csc(NC(C)=O)n3)N=C2C)cc1
inactive: NCI-H23 lung 102% | NCI-H226 lung 104% | NCI-H322M lung 96.7% | HOP-62 NSCLC 100% | NCI-H460 lung 105% | HOP-92 NSCLC 99.8% | NCI-H522 lung 85.2% | A549/ATCC NSCLC 97.3% | 786-0 renal 100% | COLO 205 colon 99.3% | DU-145 prostate 108% | K-562 leukemia 95.3% | MALME-3M melanoma 90.5% | MDA-MB-231 breast 105% | SF-268 CNS 99.1% | SF-295 CNS 105% | SF-539 CNS 104% | UACC-257 melanoma 89.2% | M14 melanoma 98.7%

O=C1CCCCC=C1C[N+](=O)[O-]
inactive: NCI-H23 lung 91.5% | NCI-H226 lung 86.3% | NCI-H322M lung 105% | HOP-62 NSCLC 107% | NCI-H460 lung 102% | HOP-92 NSCLC 90% | A549/ATCC NSCLC 121% | 786-0 renal 102% | COLO 205 colon 43% | DU-145 prostate 106% | K-562 leukemia 27.8% | MALME-3M melanoma 73.2% | MDA-MB-231 breast 107% | SF-268 CNS 94.2% | SF-295 CNS 97.7% | SF-539 CNS 101% | M14 melanoma 91.3%
active: NCI-H522 lung -12.3%

c1cncc(CNc2ccccc2-c2nnc(Nc3ccc4c(c3)OCCO4)o2)c1
inactive: NCI-H23 lung 20.9% | NCI-H322M lung 49.6% | HOP-62 NSCLC 32.5% | HOP-92 NSCLC 136% | A549/ATCC NSCLC 31.8% | 786-0 renal 42.4% | K-562 leukemia 14.2% | MALME-3M melanoma 80.2% | MDA-MB-231 breast 26.4% | SF-268 CNS 18.7% | SF-295 CNS 12.2%
active: NCI-H226 lung 7.4% | NCI-H460 lung 4.61% | NCI-H522 lung -28.3% | COLO 205 colon -21.9% | DU-145 prostate -5.96% | SF-539 CNS 4.68%

COc1cccc2cc(-c3cc4ccccc4[nH]3)/c(=N/C(=S)Nc3ccccc3)oc12
active: HOP-92 NSCLC 5.47%
inactive: NCI-H23 lung 61.8% | NCI-H226 lung 69.9% | NCI-H322M lung 84% | HOP-62 NSCLC 18.5% | NCI-H460 lung 69.3% | NCI-H522 lung 88.1% | A549/ATCC NSCLC 91.4% | 786-0 renal 59.4% | COLO 205 colon 98.1% | DU-145 prostate 74.4% | K-562 leukemia 84.4% | MALME-3M melanoma 78.9% | MDA-MB-231 breast 61.6% | SF-268 CNS 70.6% | SF-295 CNS 87.1% | SF-539 CNS 33% | M14 melanoma 70.6%

CCCCNc1nnc(-c2cc(-c3cc4ccccc4o3)nn2-c2ccccc2)o1
inactive: NCI-H23 lung 96.7% | NCI-H226 lung 86.2% | NCI-H322M lung 87.4% | HOP-62 NSCLC 110% | NCI-H460 lung 98.7% | HOP-92 NSCLC 46.4% | NCI-H522 lung 80% | A549/ATCC NSCLC 82% | 786-0 renal 93% | COLO 205 colon 105% | DU-145 prostate 102% | K-562 leukemia 83% | MALME-3M melanoma 93.1% | MDA-MB-231 breast 91.4% | SF-268 CNS 93.9% | SF-295 CNS 98.7% | SF-539 CNS 97.4% | M14 melanoma 108%
